This note sets out measurements from PubChem BioAssay.

For assay [1], the target named is Protein phosphatase methylesterase 1 (Homo sapiens) (UniProt Q9Y570). The assay can be described thus: human PME-1 methylesterase inhibition confirmation – biochemical, fluorescence polarization, FP-Rh probe, triplicate (AID 2171).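 Further: 0% = enzyme with DMSO and 100% = wells lacking PME-1.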 Conditions: recombinant PME-1, FP-Rh probe fluorescence polarization; at 5.9 µM; active compounds read high. Background: Fluorescence polarisation rises when a labelled molecule tumbles more slowly, as on binding a larger partner.

For assay [2], the target named is Nuclear receptor coactivator 3 (Homo sapiens) (UniProt Q9Y6Q9). The assay can be described thus: NCOA3 GAL4-fusion reporter inhibition – cell-based, luminescence, quadruplicate, confirmation (AID 588792;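 active means mean inhibition over 43.08%, the solvent-only control mean plus 3 SD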;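 further: 0% = DMSO treated cells and 100% = gossypol at 36 µM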). The settings on record: HEK293 GAL4-SRC3 luciferase reporter, at 3.6 µM, active compounds read high. A general note: In a reporter assay the amount or activity of a reporter protein is the signal.

Assay [3] concerns transactivating tegument protein VP16 (Human herpesvirus 1), Gal4-VP16 luciferase reporter. In words: repression of VP16-driven luciferase reporter – cell-based, luminescence, high throughput, counter-screen for SRC3 inhibitor project (AID 588794; in the data active means inhibition above about 30%). Conditions: mammalian cells, at 3.6 µM, active compounds read high.
Assay [4] has as its target Nuclear receptor coactivator 1 (Homo sapiens) (UniProt Q15788). The assay can be described thus: NCOA1 GAL4-fusion reporter inhibition – cell-based, luminescence, quadruplicate, confirmation (AID 588820;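 active means mean inhibition above 46.68%, the untreated control wells mean plus 3 SD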;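 further: 0% = DMSO wells and 100% = gossypol 36 µM treated wells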). Conditions: HEK293 GAL4-SRC1 luciferase reporter, at 3.6 µM, active compounds read high.
Assay [5] can be described thus: repression of VP16-driven luciferase reporter – cell-based, luminescence, high throughput, counter-screen for SRC1 inhibitor project (AID 588824; in the data active means inhibition above about 25%). The settings on record: cell-based VP16 transactivation luciferase luminescence; at 3.6 µM; active compounds read high.
Assay [6] in a line: StAR promoter reporter inhibitors, counter-screen for LRH-1 inverse agonist project, cell-based, luminescence, high throughput (AID 651611; in the data active means inhibition above about 28%). The settings on record: StAR promoter luciferase reporter counterscreen, at 3.6 µM, active compounds read high. In general terms: Counterscreens check selectivity or assay interference.
Assay [7] has as its target Nuclear receptor subfamily 5 group A member 2 (Homo sapiens) (UniProt O00482). In words: NR5A2 activity suppression in reporter cells – cell-based, luminescence, confirmation (AID 651613; in the data active means inhibition above about 42%;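 further: HEK293T cells co-transfected with LRH-1 and StAR promoter luciferase reporter; 0% = vehicle wells and 100% = parental cells lacking receptor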). Conditions: cell-based LRH-1 luciferase reporter, inverse agonism; at 3.6 µM; active compounds read high.
Assay [8] has as its target Steroidogenic factor 1 (Homo sapiens) (UniProt Q13285). The assay can be described thus: inverse agonism at SF1 nuclear receptor – cell-based, luminescence, high throughput, counter-screen for LRH-1 inverse agonist project (AID 651614; in the data active means inhibition above about 44%;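 further: cells cotransfected with StAR promoter reporter and SF1 expression vector; 0% = vehicle on cells with receptor and 100% = vehicle on cells lacking receptor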). Conditions: cell-based SF1 luciferase reporter, at 3.6 µM, active compounds read high.
Assay [9] is described as follows: compounds suppressing VP16-driven luciferase signal – cell-based, luminescence, high throughput, counter-screen for LRH-1 inverse agonist project (AID 651615; in the data active means inhibition above about 33%). Conditions: Gal4-VP16 luciferase reporter cells, at 3.6 µM, active compounds read high.
Assay [10] relates to transactivating tegument protein VP16 (Human herpesvirus 1). In words: compounds suppressing VP16-driven luciferase signal – cell-based, luminescence, single concentration, counter-screen for SRC2 inhibitor project (AID 652007; in the data active means inhibition above about 36%). Conditions: cell-based VP16 transactivation luciferase reporter, at 8.9 µM, active compounds read high.
Assay [11] concerns the target Nuclear receptor coactivator 2 (Homo sapiens) (UniProt Q15596). The assay can be described thus: inhibition of GAL4-SRC2 driven luciferase expression – cell-based, luminescence, HEK293, triplicate, confirmation (AID 652008;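 active means mean inhibition above 46.5%, the solvent-only control mean plus 3 SD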;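 further: 0% = DMSO-treated cells and 100% = Gossypol at 36 µM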). Conditions: HEK293 GAL4-SRC2 luciferase reporter, at 8.9 µM, active compounds read high.
Assay [12] deals with Serine protease HTRA1 (Homo sapiens) (UniProt Q92743). In words: confirming inhibition of human HTRA1 – biochemical, fluorescence polarization, confirmation (AID 540248;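 active means mean inhibition over three repeats above a set limit taken from the earlier primary screen, cut at about 37% in these data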;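 further: 0% = HTRA1 with DMSO and 100% = wells lacking HTRA1; inhibitors block probe binding so polarization drops and inhibition rises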). The settings on record: recombinant HTRA1, FP-rhodamine activity-based probe, at 5.96 µM, active compounds read high.

A number with no mark means an inactive call. The list shows a part of the results. Calls of active or inactive are those of the source.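 How the source made its calls, unless noted: active means inhibition above the hit cutoff set in the earlier primary screen (cut at about 27% in these data); inactive means the rest.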

Chain of Protein phosphatase methylesterase 1 (Homo sapiens) (Q9Y570 whole entry, looked up): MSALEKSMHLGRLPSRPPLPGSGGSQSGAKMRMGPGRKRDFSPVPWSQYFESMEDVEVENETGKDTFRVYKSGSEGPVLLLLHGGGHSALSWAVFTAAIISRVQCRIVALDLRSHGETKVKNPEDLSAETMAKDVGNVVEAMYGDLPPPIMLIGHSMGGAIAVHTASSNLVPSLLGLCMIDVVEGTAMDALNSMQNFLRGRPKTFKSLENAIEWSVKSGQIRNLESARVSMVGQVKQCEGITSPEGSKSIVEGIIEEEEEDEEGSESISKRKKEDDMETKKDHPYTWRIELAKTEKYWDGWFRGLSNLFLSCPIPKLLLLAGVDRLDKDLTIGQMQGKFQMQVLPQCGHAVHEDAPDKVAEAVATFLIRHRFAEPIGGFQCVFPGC
Chain of Nuclear receptor coactivator 2 (Homo sapiens) (Q15596 whole entry, looked up, the tested form may be a part): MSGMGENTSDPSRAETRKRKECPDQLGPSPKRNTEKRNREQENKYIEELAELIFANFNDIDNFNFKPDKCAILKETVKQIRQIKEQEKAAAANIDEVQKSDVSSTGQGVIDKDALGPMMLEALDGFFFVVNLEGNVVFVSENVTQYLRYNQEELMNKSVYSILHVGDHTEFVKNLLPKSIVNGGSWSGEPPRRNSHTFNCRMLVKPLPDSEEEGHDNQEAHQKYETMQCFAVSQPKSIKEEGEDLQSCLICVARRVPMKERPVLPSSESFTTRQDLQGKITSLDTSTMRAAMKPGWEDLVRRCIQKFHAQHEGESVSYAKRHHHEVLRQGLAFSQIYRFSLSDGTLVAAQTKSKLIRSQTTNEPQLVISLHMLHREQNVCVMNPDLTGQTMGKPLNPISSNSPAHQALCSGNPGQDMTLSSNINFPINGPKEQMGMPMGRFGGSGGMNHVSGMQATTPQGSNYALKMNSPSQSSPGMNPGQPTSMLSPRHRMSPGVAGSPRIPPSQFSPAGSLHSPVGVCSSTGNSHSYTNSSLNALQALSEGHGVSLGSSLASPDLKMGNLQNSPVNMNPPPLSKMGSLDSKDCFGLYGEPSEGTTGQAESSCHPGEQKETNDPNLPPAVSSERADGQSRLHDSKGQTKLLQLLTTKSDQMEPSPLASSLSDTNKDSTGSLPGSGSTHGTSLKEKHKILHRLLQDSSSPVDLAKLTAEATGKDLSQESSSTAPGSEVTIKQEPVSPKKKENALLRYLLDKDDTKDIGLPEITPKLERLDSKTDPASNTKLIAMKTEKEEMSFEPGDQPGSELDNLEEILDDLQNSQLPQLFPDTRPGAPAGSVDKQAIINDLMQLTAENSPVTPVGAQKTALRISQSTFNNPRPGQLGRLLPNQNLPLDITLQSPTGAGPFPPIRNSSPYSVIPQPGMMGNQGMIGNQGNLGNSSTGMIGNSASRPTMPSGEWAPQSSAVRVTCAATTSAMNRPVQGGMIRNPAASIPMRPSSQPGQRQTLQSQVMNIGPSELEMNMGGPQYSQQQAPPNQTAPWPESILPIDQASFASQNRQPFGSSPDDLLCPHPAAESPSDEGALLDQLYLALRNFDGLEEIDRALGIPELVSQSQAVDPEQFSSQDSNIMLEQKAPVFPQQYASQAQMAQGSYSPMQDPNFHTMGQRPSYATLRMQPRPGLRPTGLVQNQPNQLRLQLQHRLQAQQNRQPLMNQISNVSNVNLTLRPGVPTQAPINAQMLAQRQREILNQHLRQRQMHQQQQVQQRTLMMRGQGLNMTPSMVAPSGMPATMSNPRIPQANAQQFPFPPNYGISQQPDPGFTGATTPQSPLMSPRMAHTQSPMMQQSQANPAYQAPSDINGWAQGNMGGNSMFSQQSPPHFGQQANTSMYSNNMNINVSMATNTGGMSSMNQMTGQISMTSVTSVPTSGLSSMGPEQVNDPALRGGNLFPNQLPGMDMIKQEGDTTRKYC
Chain of Steroidogenic factor 1 (Homo sapiens) (Q13285 whole entry, looked up, the tested form may be a part): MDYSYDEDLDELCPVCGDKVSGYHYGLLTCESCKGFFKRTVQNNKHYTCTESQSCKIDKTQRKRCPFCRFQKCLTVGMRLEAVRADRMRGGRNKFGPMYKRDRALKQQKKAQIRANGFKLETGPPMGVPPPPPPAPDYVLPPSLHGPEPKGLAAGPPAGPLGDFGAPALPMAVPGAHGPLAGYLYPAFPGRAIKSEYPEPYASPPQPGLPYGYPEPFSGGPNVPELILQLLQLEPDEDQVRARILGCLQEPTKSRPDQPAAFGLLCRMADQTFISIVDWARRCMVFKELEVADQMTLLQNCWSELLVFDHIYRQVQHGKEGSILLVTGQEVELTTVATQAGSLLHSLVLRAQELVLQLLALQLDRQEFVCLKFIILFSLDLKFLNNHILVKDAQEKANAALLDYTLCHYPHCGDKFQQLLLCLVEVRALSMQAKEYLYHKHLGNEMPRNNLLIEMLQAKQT
Chain of Nuclear receptor coactivator 1 (Homo sapiens) (Q15788 whole entry, looked up, the tested form may be a part): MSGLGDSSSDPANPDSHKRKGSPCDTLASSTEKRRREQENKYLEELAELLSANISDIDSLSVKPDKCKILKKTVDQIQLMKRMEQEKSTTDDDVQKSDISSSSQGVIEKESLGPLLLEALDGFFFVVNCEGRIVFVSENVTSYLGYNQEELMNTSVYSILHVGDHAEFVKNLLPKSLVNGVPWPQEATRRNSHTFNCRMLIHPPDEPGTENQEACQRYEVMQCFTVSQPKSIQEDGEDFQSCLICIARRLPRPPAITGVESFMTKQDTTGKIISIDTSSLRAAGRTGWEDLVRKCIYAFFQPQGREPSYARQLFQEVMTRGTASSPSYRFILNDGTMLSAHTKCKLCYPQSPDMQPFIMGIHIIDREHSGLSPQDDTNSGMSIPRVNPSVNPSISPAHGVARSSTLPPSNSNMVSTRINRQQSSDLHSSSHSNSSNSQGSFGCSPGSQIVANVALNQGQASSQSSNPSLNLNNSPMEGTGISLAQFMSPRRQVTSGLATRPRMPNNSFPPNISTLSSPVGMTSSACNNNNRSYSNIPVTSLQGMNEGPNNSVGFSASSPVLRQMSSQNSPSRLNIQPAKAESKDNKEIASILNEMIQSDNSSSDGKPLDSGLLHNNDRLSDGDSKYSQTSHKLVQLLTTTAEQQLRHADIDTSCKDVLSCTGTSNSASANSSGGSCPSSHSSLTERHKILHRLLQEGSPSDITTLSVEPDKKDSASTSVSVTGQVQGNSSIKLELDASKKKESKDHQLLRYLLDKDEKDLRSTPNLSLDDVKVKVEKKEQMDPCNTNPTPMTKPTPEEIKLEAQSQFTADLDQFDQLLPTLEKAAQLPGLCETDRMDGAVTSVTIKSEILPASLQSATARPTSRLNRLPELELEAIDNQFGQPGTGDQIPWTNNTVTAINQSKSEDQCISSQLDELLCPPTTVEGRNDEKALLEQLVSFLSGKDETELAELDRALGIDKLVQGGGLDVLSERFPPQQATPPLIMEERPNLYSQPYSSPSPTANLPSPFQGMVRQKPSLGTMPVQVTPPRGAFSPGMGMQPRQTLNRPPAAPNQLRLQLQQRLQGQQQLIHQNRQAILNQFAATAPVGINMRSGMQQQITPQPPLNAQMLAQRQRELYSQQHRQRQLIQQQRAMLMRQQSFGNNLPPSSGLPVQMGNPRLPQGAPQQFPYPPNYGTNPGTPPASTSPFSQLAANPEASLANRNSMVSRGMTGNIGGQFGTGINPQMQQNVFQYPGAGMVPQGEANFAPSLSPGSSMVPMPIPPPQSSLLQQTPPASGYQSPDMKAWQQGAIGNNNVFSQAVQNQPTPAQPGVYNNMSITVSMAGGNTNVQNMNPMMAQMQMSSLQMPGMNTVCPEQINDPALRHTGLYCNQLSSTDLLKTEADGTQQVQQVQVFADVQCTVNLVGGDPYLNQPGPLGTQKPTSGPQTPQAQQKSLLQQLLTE
Chain of Nuclear receptor subfamily 5 group A member 2 (Homo sapiens) (O00482 whole entry, looked up): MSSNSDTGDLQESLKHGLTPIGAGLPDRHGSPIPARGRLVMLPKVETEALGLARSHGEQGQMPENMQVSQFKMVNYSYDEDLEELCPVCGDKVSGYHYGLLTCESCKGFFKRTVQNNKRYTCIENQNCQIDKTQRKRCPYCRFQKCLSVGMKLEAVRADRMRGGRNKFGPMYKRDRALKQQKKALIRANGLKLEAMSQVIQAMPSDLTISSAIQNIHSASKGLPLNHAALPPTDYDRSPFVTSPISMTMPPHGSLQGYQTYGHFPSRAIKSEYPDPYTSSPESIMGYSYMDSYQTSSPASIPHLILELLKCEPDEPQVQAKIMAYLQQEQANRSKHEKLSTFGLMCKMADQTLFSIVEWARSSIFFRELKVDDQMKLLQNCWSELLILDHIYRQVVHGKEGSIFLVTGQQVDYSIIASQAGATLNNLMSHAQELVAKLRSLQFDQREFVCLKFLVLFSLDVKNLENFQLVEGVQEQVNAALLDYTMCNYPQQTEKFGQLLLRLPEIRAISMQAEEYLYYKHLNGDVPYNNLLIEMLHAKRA

As for `Cc1ccc(S(=O)(=O)/N=C2/C=C(Sc3ncn[nH]3)C(=O)c3ccccc32)cc1`, the inhibition (as a rule, the drop in the measured response relative to a control, in per cent) in [1] was 54.4% (active).

On to `O=C(CNc1ccc(F)cc1)N/N=C/c1c(O)ccc2ccccc12`, for which the inhibition in assay [1] was 16.3%.

Consider `COc1ccc(OC)c2[nH]c(C(=O)N/N=C/c3ccccc3O)cc12`, for which the figures for the inhibition in assay [1], in assay [2] and in [3] were -0.45%, 30.1% and 39.2% (active), respectively.

With `COc1ccc(S(=O)(=O)/N=C2\C=C(Nc3ccc(O)cc3)C(=O)c3ccccc32)cc1`, the inhibition in [1] was 63.2% (active); in assay [2], 94.1% (active); in assay [3], 92.8% (active); in assay [4], 85% (active); in assay [5], 90.8% (active); in assay [6], 92% (active). In addition, the inhibition was 107% (active) in assay [7]; 96.7% (active) in assay [8]; 97.2% (active) in assay [9]; 67% (active) in [10]; 73% (active) in [11].

For `CCOc1ccc(N=C/C=C/c2ccccc2)c(O)c1`, the inhibition in [1] was 9.57%.

`Cc1ccc(C(C)C)c(OCc2ccc(C(=O)N/N=C/c3ccc(O)cc3O)cc2)c1`: the inhibition in [1] is -0.21%; in assay [2] it was 77.2% (active); in assay [3] it was 78.3% (active); in assay [4] it was 67% (active); in assay [5] it was 77% (active); in assay [6], 80.8% (active). The inhibition in assay [7] is 100% (active); in assay [8] it was 80.9% (active); in [9], 71.2% (active); in [10], 20.9%; in assay [11], 68.3% (active).

Turning to `COC(=O)c1ccc(Sc2ccccc2NS(=O)(=O)c2ccc(C)cc2)nc1`, the inhibition in assay [1] is 25.9%.

As for `Cc1cc(C)nc(SCc2ccc(C(=O)N/N=C/c3cccc(O)c3O)cc2)n1`, the inhibition in assay [1] is -47%; in [2] it was 28.5%; in assay [3] it was 38.9% (active); in assay [4], 27.1%; in [5], 23.9%.

`CC1=NN(c2ccccc2)C(=O)/C1=C/c1c(O)n(-c2ccc(F)cc2)[nH]c1=O`: in assay [1], the inhibition is 52.1% (active).

In the case of `O=c1c2ccccc2nc(/C=C/c2c[nH]c3ccccc23)n1CCO`, in [1], the inhibition is 58.5% (active).

With `CCN(CC)S(=O)(=O)c1ccc(N/N=C/c2ccc(O)cc2O)nc1`, the inhibition in assay [1] was 35% (active); in [2], 68.3% (active); in assay [3] it was 67.3% (active); in assay [4] it was 63.5% (active); in [5] it was 58.3% (active).

As for `CCC(=O)Nc1nc(C)c(-c2csc(Nc3cccc(O)c3)n2)s1`, the inhibition in [1] was 20%; in [2], 16.5%; in assay [3], 47.6% (active).

For the compound `COc1ccc(O)c(/C=N/NC(=S)Nc2cccc(S(=O)(=O)N(C)C)c2)c1`, the inhibition was 25.4% in [1], 24.6% in assay [2] and 26.2% in assay [3].

On to `Nc1ccc(C(=O)N/N=C\c2cc(N=Nc3cccc4ccccc34)ccc2O)cc1`, for which the inhibition in assay [1] is 15.1%; in [2], 15.1%; in assay [3], 17.7%; in assay [4] it was 14.5%; in assay [5] it was 31.8% (active).

Consider `CCn1nc([N+](=O)[O-])c(C(C#N)c2nc3cc(C(F)(F)F)ccc3s2)c(Cl)c1=O` (stereo unspecified), for which the figures for the inhibition in [1], in [2] and in assay [3] were 67.1% (active), 10.4% and 12.3%, respectively.

Consider `Oc1ccc(/C=C/c2ccc3cccc(O)c3n2)cc1Br`, for which the inhibition in assay [1] is 23.9%.

For the compound `COc1cccc(/C=N/Nc2ccc([N+](=O)[O-])cn2)c1O`, the inhibition in [1] is 1.07%; in [2], 48% (active); in [3] it was 10.2%.

For the compound `Oc1ccccc1N=Nc1nc(-c2ccccc2)c(-c2ccccc2)[nH]1`, the inhibition in assay [1] was -3.97%; in assay [2], 81.4% (active); in assay [3], 76.4% (active); in assay [4], 76.5% (active); in assay [5], 71% (active); in [6], 86.9% (active). Besides, the results for the inhibition in assay [7], in [8] and in assay [9] were 98.3% (active), 84% (active) and 65.3% (active), respectively.

For the compound `O=c1c2ccccc2nc(N/N=C/c2c(O)ccc3ccccc23)n1O`, the inhibition is 43.9% (active) in assay [1]; 55.4% (active) in [2]; 78.8% (active) in [3]; 20.9% in [4]; 76.4% (active) in assay [5]; 81.4% (active) in [6]. Further, the inhibition in assay [7] is 101% (active); in assay [8], 90.2% (active); in assay [9], 78.3% (active).

Take `N#C/C(=N\Nc1cccc([N+](=O)[O-])c1)C(=O)c1ccc(Br)cc1`: the inhibition in [1] is 29.5% (active); in assay [2], 4.19%; in assay [3], 26.8%.

For `O=[N+]([O-])c1ccc(N/N=C/c2ccccc2O)cc1`, the inhibition in assay [1] was 10.8%.

Regarding `Cc1c(C(=O)O)cccc1-c1ccc(/C=N/Nc2ccc(Br)cc2)o1`, the inhibition in assay [1] was 39.6% (active).

For the compound `O=C1NC(=S)/C(=C\c2ccc(-c3ccccc3Cl)o2)S1`, the inhibition in assay [1] was 33.2% (active).

As to `O=C(Nc1ccc(OC(F)(F)F)cc1)c1ccc2c(c1)no[n+]2[O-]`, the inhibition in assay [1] was 61.4% (active); in assay [12], 69.4% (active); in assay [10], -77.2%; in assay [11], -55.7%.

For the compound `COc1ccc(-c2csc(NC(=O)c3ccccc3NS(=O)(=O)c3ccc(F)c(F)c3)n2)cc1`, the inhibition in [1] was -5.29%; in assay [2], 69.3% (active); in assay [3], 71.4% (active); in assay [4], 55% (active); in assay [5] it was 81.9% (active).

On to `CCN1/C(=C/C=C/c2oc3ccc(-c4ccccc4)cc3[n+]2CC)Oc2ccc(-c3ccccc3)cc21`, for which the inhibition in assay [1] is -81.5%; in assay [2], 98.3% (active); in assay [3], 95.4% (active); in assay [4] it was 71.9% (active); in [5], 94.2% (active); in [6] it was 92.2% (active). Besides, the inhibition in assay [7] was 110% (active); in assay [8], 97.2% (active); in [9], 96.4% (active).

Turning to `Cc1cc([N+](=O)[O-])ccc1-c1ccc(C2Nc3ccccc3C(=O)N2O)o1` (stereo unspecified), the inhibition in assay [1] was 25%; in assay [2], 23.6%; in assay [3] it was 1.31%.

Consider `Cc1ccc(Nc2nc(-c3ccc(O)cc3O)cs2)nc1`, for which the inhibition in assay [1] was 34% (active); in [12], 50.7% (active).
